According to PubChem BioAssay AID743315 (Broad Institute, 2014):
Potency and affinity values are given separately. The source made the active and inactive calls.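 How the source made its calls: active means cell killing, with a fitted active concentration at or below twice the top valid dose tested; inconclusive means flat curve with moderate cell loss, or an unreliable fit; inactive means effect in the rising direction, plus the rest.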

Assay: loss of HEK293T viability via ATP – cell-based, plate reader, dry powder, set 10, cytotoxicity control, dose response (AID 743315)
Settings: CellTiter-Glo ATP luminescence, 72 h; series mostly up to 26 µM

SMILES	outcome
Fc1ccc(OCCn2c(=S)[nH]c3ccccc32)cc1	inactive
Cc1cccc(OCCn2c(=S)[nH]c3ccccc32)c1	inactive
COc1cccc(OCCn2c(=S)[nH]c3ccccc32)c1	inactive
Cc1ccccc1OCCn1c(=S)[nH]c2ccccc21	inactive
Cc1ccc(C)c(OCCn2c(=S)[nH]c3ccccc32)c1	inactive
Fc1ccc2[nH]c(=S)n(CCOc3ccccc3)c2c1	inactive
COc1ccc(OCCn2c(=S)[nH]c3ccccc32)cc1	inactive
